# Hits are enriched below; roughly 8.2% of the tested compounds scored in any of these assays.
# MCF10A rerep – induces DNA re-replication in MCF 10a normal breast cells | MCF 10A DNA re-replication, Hoechst nuclear intensity, 48 h | Potency, µM (highest dose often 46.1 µM), for the others: top-dose activity, positive = re-replication, usual class: activators | hit rate 2.9% among 350,000; note: % of control where 0% means no effect; nearly all actives have a fitted effect of over 50% in size
# SW480 rereplic – induces DNA re-replication in SW480 colon adenocarcinoma cells; AID 624297; Potency, µM (titrated, usually from 46.1 µM), inactives show top-dose re-replication activation, most hits filed as activators; hit rate 1.8% among 340,000; SW480 DNA re-replication, Hoechst DNA content imaging, 48 h; note: % of control where 0% means no effect; nearly all actives have a fitted effect of over 55% in size
#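 Treated cells incubate 48 hr (37 C, 5% CO2), are stained 40 min with Hoechst, and nuclear fluorescence is enumerated; a rise in nuclei with high DNA signal marks re-replication.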
# ELG1 DNA repair – blocks ELG1-dependent DNA repair in HEK293T cells. hit rate 2.3% among 330,000. Potency, µM (top dose mostly 46.1 µM), for inactives: top-dose activity change, negative = inhibition, hits mostly inhibitors. HEK293T ELG1-luciferase reporter, luminescence, 16 h; DNA damage induced by 5-fluorouridine; note: % is set by controls: 0 for no effect and ±100 for the full control effect; nearly all actives have a fitted effect of over 55% in size
#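 Reporter activity after DNA damage by 5-fluorouridine is monitored. Compound-treated cells incubate 16 hr at 37 °C, then ONE-Glo is added for 30 min before luminescence reading.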
# KB-V1 cytotox – KB-V1 MDR subline cytotoxicity. KB-V1 MDR cells viability, CellTiter-Glo, 72 h. hit rate 3.4% among 400,000. Potency, µM (top dose mostly 46.1 µM), actives largely listed as cytotoxic; note: % is set by controls: 0 for no effect and ±100 for the full control effect; nearly all actives have a fitted effect of over 60% in size
#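 Potencies derive from concentration-effect curves fitted to normalized luminescence (CellTiter-Glo) of KB-V1 cells treated for 72 h at 37 degrees C in phenol-red-free DMEM containing 10% FBS.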
# KB-3-1 tox – kills parental KB-3-1 adenocarcinoma cells | Potency, µM (top dose mostly 46.1 µM), actives largely listed as cytotoxic | KB-3-1 viability, CellTiter-Glo ATP luminescence, 72 h | AID 1347075 | hit rate 1.4% among 400,000; note: % is set by controls: 0 for no effect and ±100 for the full control effect; nearly all actives have a fitted effect of over 60% in size
#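 KB-3-1 cells, DMEM (no phenol red) + 10% FBS; compound by pin transfer, 72 h, 37 °C. Readout: CellTiter-Glo luminescence after 10 min. Data normalized, curve-fitted.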
# * = called active by the depositor; i = inactive; ? = inconclusive; . = no result given; [ ] = dose if it differs, or a comment. Calls come from the whole dose curve; as a rule, active = well fitted curve in the direction sought with a large enough effect; inconclusive = small, poorly fitted or top-dose-only effect, or another doubt; inactive = no such curve, though single readings can be large; an effect the other way counts as inactive or inconclusive. Potency is the fitted concentration of half-maximal effect.
SMILES,MCF10A rerep,SW480 rereplic,ELG1 DNA repair,KB-V1 cytotox,KB-3-1 tox
COC1CCC(OC2CC(C3(C)CCC4(CC(O)C(C)C(C(C)/C=C(\C)C(=O)C(C)CC(C)C(=O)O)O4)O3)OC3(OC(C4OC(O)(CO)C(C)CC4C)CC3C)C2C)OC1C (centres undefined),1.5µM*,?,.,i,?
CCCCCN1C(=O)c2cc(OC)ccc2[C@@]2(C(=O)OCC)Cc3cc(Cl)ccc3[C@@H]12,.,.,.,1.6µM*,0.65µM*
O=C(NN1C(=O)C2C3C=CC(C4CC34)C2C1=O)c1ccc(Br)cc1 (centres undefined),12%,-7%,?,?,i
COc1ccc(/C=N/N=C(/N)N[N+](=O)[O-])c(OC)c1,?,3%,?,1µM*,1.5µM*
C#C[C@]1(O)CC[C@H]2[C@@H]3CCC4=CC(=O)CCC4(C)[C@H]3CCC21C (some centres undefined),2%,1%,.,.,.
CC(C)OP(=O)(c1ccc(N(C)C)cc1)C(O)c1ccc(Br)cc1 (centres undefined),10%,-1%,?,i,i
CCN1CCN(Cc2cc(Br)ccc2O)CC1,0%,-4%,-3%,i,i
CC1(C)C[C@H]2C=C(C=O)[C@]3(C=O)C[C@]3(C)[C@H]2C1,2.1µM*,9.2µM*,5.8µM*,i,?
CC(C)C(Br)C(=O)NC(N)=O (centres undefined),2%,-3%,.,.,.
CCC(=O)OC1CCC2C3CCC4CC(=O)C=CC4(C)C3CCC12C (centres undefined),?,?,.,5.8µM*,10µM*
N#Cc1cccc(NC(=O)c2sc3nc4c(cc3c2N)N2CCC4CC2)c1,.,.,.,i,i
O=C(c1cccc(Cl)c1)C1CCCN(Cc2ccon2)C1 (centres undefined),-1%,-11%,0.58µM*,i,i
Cc1nc2ccccc2c(=O)n1/N=C/c1cc(Br)cc(Br)c1O,27%,7.3µM*,.,i,i
CC(C)Oc1cccc(C(=O)C2CCCN(Cc3ccon3)C2)c1 (centres undefined),?,-10%,13%,i,?
Cc1c(C)n(O)c2ccc3nonc3c12,21µM*,?,?,i,i
Cc1ccc(C(=O)CN2CCOCC2)cc1,.,.,.,i,i
O=[N+]([O-])c1ccc(N2CC2)c([N+](=O)[O-])c1,-36%,-9%,.,?,?
CC(C)CC(NC(=O)CCCNC(=O)CCC(=O)OC1O[C@H]2OC3(C)CC[C@H]4[C@H](C)CCC(C1C)C24OO3)C(=O)O (some centres undefined),24%,8.2µM*,?,?,7.3µM*
O=C(CNC(=O)OCc1ccccc1)Nc1ccc(Br)cc1C(=O)c1ccccc1Cl,27%,7%,?,8.2µM*,?
COCCCn1c(N)c(C(=O)Nc2sc3c(c2C(=O)OC)CCCC3)c2nc3ccccc3nc21,-9%,-10%,0%,i,i
Ic1ccccc1CN[C@@H]1C2CCN(CC2)[C@@H]1C(c1ccccc1)c1ccccc1,?,-2%,-4%,16µM*,?
COc1ccc(C2=CC(c3ccc4c(c3)OCO4)c3c(c4ccccc4oc3=O)O2)cc1OC (centres undefined),2.6µM*,6.5µM*,.,2.6µM*,2.9µM*
CC(=O)Nc1ccccc1C(=O)OCc1ccc(C(=O)c2ccccc2)cc1,?,25%,-13%,6.5µM*,?
Cc1ccc2c(CN3CC=C(c4ccccc4)CC3)cc(=O)oc2c1C,3%,6%,12%,i,i
CN(C)C(=O)Oc1ccc(OC(=O)N(C)C)cc1,?,2%[9.22 µM],?,i,i
SMILES,MCF10A rerep,SW480 rereplic,ELG1 DNA repair,KB-V1 cytotox,KB-3-1 tox
Nc1c(C(=O)NCCN2CCOCC2)c2nc3ccccc3nc2n1Cc1ccco1,6.5µM*,8.2µM*,21µM*,i,i
CN1CCN(c2ccc(S(C)(=O)=O)cc2[N+](=O)[O-])CC1,-2%,-2%,14%,i,i
COC(=O)C1=CO[C@@H](OC2OC(CO)C(O)C(O)C2O)[C@@H]2C(CO)=CC[C@H]12 (some centres undefined),-11%,2%,19%,?,i
Cc1cccc(N2C(=O)NC(=O)/C(=C\c3cc(C)n(-c4sc5c(c4C#N)CCCC5)c3C)C2=O)c1C,21µM*,-29%,?,?,i
COc1cccc(C2SCC(=O)Nc3c2c(C)nn3-c2ccc(C)c(Cl)c2)c1OC (centres undefined),.,.,.,i,i
Cc1ccc(-n2c(/C=C/c3cccc4ccccc34)nc3ccccc3c2=O)cc1,.,.,.,i,i
C[C@H]1COC(=O)[C@H](Cc2ccc(F)cc2)CC/C=C/C[C@@H](CC(=O)N(CCO)Cc2ccccc2)C(=O)N1,?,-9%,?,i,i
COc1ccc(NC(c2ccccc2F)P(=O)(Oc2ccccc2)Oc2ccccc2)cc1 (centres undefined),0%,8%,18µM*,i,i
O=C(O)c1sccc1Oc1ccc(F)cc1[N+](=O)[O-],?,5%,8%,i,i
ClC1=C(Cl)C(Cl)=C(Cl)C1=C/C=C/c1ccccc1,3.7µM*,?,?,4.1µM*,4.6µM*
CCOC(=O)c1c(-n2c(C)cc(/C=C3\C(=O)NC(=O)N(C)C3=O)c2C)sc2c1CCCC2,?,?,-1%,23µM*,i
CC(O)C1C=CC=CC(=O)OC2CC3OC4C5OC5(C)C(O)CC4(COC(=O)C(O)C(C)CCO1)C2(C)C31CO1 (centres undefined),?,1.8µM*,.,?,0.21µM*
Cn1c(O)c(/C=N/NC(=O)c2ccncc2)c(=O)n(C)c1=S,9.2µM*,8.2µM*,1%,i,i
O=C(c1ccc(N2CCN(CCO)CC2)nc1)N1CCOCC1,-3%,-8%,?,i,i
CCCCCCCCCC(CC)c1ccc(S(=O)(=O)O)cc1 (centres undefined),1%,?,.,.,.
Cn1cc(C(=O)OCC(=O)Nc2ccccc2)c2ccccc21,-1%,-6%,-16%,21µM*,i
CC1CC(C)CC(C)C(O)C(C#N)=CC=CCC(C2CCCC2C(=O)O)OC(=O)CC(O)C(C)C1 (centres undefined),0.13µM*,?,.,6.5µM*,1.2µM*
CC(=O)O[C@H]1CCC2C3CCC4=CC(=O)CCC4=C3C=C[C@@]21C (some centres undefined),16%,-8%,3%,8.2µM*,?
CC1Oc2cc3c(-c4c(O)cc(O)c5c(O)c6c(cc45)OC(C)C(C)C6=O)c(O)cc(O)c3c(O)c2C(=O)C1C (centres undefined),-1%,13µM*,6.5µM*,?,?
C#CCOc1cc(C2C3=C(COC3=O)Nc3cc4c(cc32)OCO4)ccc1OC (centres undefined),?,2.1µM*,?,?,i
CN(C)CCC=C1c2ccccc2CCc2ccccc21,?,?,-8%,21µM*,i
